Assay outcomes: PubChem BioAssay, Sanford-Burnham Center for Chemical Genomics
Most compounds without a hit are left out; they make up all but 3% or so of the library.
SENP8 block-1: blocks human SENP8 cleavage of Nedd8 substrate; recombinant SENP8, Nedd8 substrate fluorescence; inhibition, % at 20 µM; 360,000 compounds, 0.64% hits; AID 602440; in the data active = inhibition mostly above about 40%, no sharp cut-off; inactive = mostly below about 27%
Target sequence (Q96LD8 whole entry, looked up): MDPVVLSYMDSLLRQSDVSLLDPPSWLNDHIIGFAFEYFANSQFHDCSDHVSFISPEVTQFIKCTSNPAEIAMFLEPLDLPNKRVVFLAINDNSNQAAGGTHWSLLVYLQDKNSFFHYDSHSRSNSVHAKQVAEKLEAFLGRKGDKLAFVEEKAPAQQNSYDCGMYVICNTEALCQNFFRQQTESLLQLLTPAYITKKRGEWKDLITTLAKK
SENP7 block: blocks the human protease SENP7; 330,000 compounds, 1.5% hits; AID 434973; inhibition, % at 5 µM; recombinant SENP7, Z-RLRGG-aminoluciferin luminescence, 40 min; Q9BQF6;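 active = inhibition above about 50% at the single test dose, limit read from the data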;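 also: plate controls were DMSO with enzyme for no effect and no enzyme buffer wells for full effect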
PPC-1+TRAIL kill: kills PPC-1 cancer cells in the presence of TRAIL; 220,000 compounds, 0.41% hits; AID 1443; PPC-1 cells + TRAIL, ATPLite viability luminescence; cell killing (% activity), % at 4 µM or 5 µM;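 active = cell killing above 50% in the first pass at 4 µM, then a duplicate retest at 5 µM averaging 50% or more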;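 also: plate controls were cells with TRAIL plus DMSO for no effect and medium-only wells lacking cells for full effect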
SENP6 inh: inhibitors of human SENP6 protease | Q9GZR1 | Recombinant SENP6 catalytic domain, aminoluciferin luminescence | inhibition, % at 10 µM | 330,000 compounds, 1.8% hits | AID 2599;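 active = inhibition above about 50% at the single tested dose, limit read from the data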;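 also: plate controls were DMSO wells with enzyme for no effect and DMSO wells lacking enzyme for full effect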
SENP8 block-2: SENP8 protease inhibition; 330,000 compounds, 1.2% hits; inhibition, % at 10 µM; purified SENP8, Z-RLRGG-aminoluciferin cleavage, luminescence; AID 2540; in the data active = inhibition above about 50%
TRAIL sens C8: caspase-8 TRAIL sensitization; NB7+C8 cells + TRAIL, ATPlite viability luminescence; inhibition (viability loss, TRAIL sensitization), % at 10 µM; 360,000 compounds, 1% hits; AID 624354;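 active = compounds causing at least 50% loss of cell viability in the single-dose screen, relative to plate controls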
SENP8 conf: confirmation of human SENP8 protease inhibitors; 6,200 compounds, 40% hits; AID 488912; Recombinant SENP8, Z-RLRGG-aminoluciferin luminescence, 60 min; shares compounds with SENP7 block; inhibition, % at 12.5 µM;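 active = mean inhibition across replicates above about 50%, limit read from the data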
SENP6 confirm: human SENP6 inhibition, confirmed; 6,200 compounds, 58% hits; recombinant SENP6, Z-RLRGG-aminoluciferin luminescence; shares compounds with SENP7 block; inhibition, % at 12.5 µM
SENP7 conf: confirmation of human SENP7 protease inhibitors; shares compounds with SENP7 block; recombinant SENP7, Z-RLRGG-aminoluciferin luminescence, 40 min; inhibition, % at 12.5 µM; 6,200 compounds, 69% hits; AID 488917
Casp3 SENP sel: inhibits human caspase-3 in SENP selectivity test; 6,200 compounds, 60% hits; purified caspase-3, Z-DEVD-aminoluciferin luminescence, 60 min; inhibition, % at 12.5 µM; shares compounds with SENP7 block; AID 488918;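 active = mean inhibition above about 50%, limit read from the data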;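 also: plate controls were enzyme with DMSO for no effect and wells without caspase-3 for full effect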
Target sequence (P42574 28-227 limits assumed): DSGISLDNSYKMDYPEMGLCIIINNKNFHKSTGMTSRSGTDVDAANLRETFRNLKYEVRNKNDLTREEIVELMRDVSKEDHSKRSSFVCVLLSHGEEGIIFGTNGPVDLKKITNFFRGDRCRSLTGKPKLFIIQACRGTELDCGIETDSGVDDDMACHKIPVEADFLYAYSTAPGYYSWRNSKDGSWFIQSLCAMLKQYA
Luc interf: luminescence interference (SENP counter-screen); shares compounds with SENP7 block; Pre-incubated SENP8/Z-RLRGG-aminoluciferin, luciferase luminescence interference; inhibition, % at 12.5 µM; 6,200 compounds, 39% hits; AID 488919;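 active = mean inhibition above about 50% when retested at one dose, limit read from the data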;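 also: plate controls were DMSO wells with completed reaction for no effect and substrate without enzyme for full effect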
Starred values were filed as active, the others as inactive; x = not tested or not shown.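 The calls were made as follows, unless noted: active = mean inhibition above about 50% in the one-dose retest (limit read from the data); inactive = the rest.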

SMILES	SENP8 block-1	SENP7 block	PPC-1+TRAIL kill	SENP6 inh	SENP8 block-2	TRAIL sens C8	SENP8 conf	SENP6 confirm	SENP7 conf	Casp3 SENP sel	Luc interf
Cc1nc(Nc2ccc3c(c2)OCCO3)c2oc3ccccc3c2n1	-54	4	-3	2	3	-5	x	x	x	x	x
CCOc1ccc(C(=O)NCCc2ccccc2)cc1	14	56*	43	64*	52*	41	59*	60*	82*	80*	34
O=C(/C=C/c1ccccc1O)c1ccc(Cl)cc1	11	-4	14	67*	40	-3	48	55*	8	12	56*
C=CCN(CC=C)CC(=O)Nn1c(C)ccc1C	10	x	x	x	x	-1	x	x	x	x	x
O=[N+]([O-])c1c(NCCCO)cc(Sc2ccc(Cl)cc2)c2nonc12	28	x	10	x	x	16	x	x	x	x	x
O=C(c1ccc2c(c1)OCO2)C1CCCN(C2CCN(CCc3ccccc3)CC2)C1 (stereo not given)	-5	-8	12	-10	0	8	x	x	x	x	x
Cn1cccc1/C=N/NC(=O)c1cc2ccccc2cc1O	-207	48	x	59*	49	4	56*	54*	84*	68*	2
COc1ccc(/C=N/NC(=O)c2[nH]ncc2Br)c(OC)c1	-28	87*	14	82*	75*	-12	80*	81*	97*	93*	9
Cc1cccc(CNC(=O)C2CCC(=O)N(CCCc3ccccc3)C2)c1 (stereo not given)	13	x	x	x	x	-18	x	x	x	x	x
CC(=O)Oc1c(C)cc(Cl)cc1C(=O)Nc1ccc([N+](=O)[O-])cc1Cl	18	98*	39	84*	24	31	9	8	10	24	14
COCCNC(=O)Cn1nc(-c2ccccc2F)ccc1=O	4	11	x	-7	-10	-4	x	x	x	x	x
COC(=O)c1cccc(-c2noc(-c3ccccc3F)n2)c1	10	81*	x	64*	48	23	40	39	66*	56*	34
N/C(=N\O)c1cn(Cc2ccccc2Cl)c2ccccc12	18	3	x	-30	-2	15	x	x	x	x	x
Cc1nc(C(F)(F)F)nc(Nc2ccc(N=Nc3ccccc3)cc2)c1C#N	23	1	4	-16	-3	12	x	x	x	x	x
Cc1nc(NS(=O)(=O)c2ccccc2)sc1NC(=O)OC(C)C	6	98*	8	-4	1	2	-7	0	-3	-3	-2
CC(C)(C)/C(O)=C/c1nc2ccccc2[nH]c1=O	-14	-4	-20	-7	4	-2	x	x	x	x	x
CCOc1ccc(/C=C2\CCc3ccccc3C2=O)cc1	-3	99*	35	97*	95*	77*	-3	88*	14	34	12
Cc1cc(C(=O)N/N=C/c2ccccc2)c(C)o1	21	74*	35	47	34	18	59*	57*	85*	83*	60*
COc1ccc(C2NN=C(c3ccc(C)cc3)S2)cc1OC (stereo not given)	-394	94*	31	93*	92*	59*	10	22	26	26	11
CCOC(=O)CN1C(=O)S/C(=C\c2ccc(-c3cccc(C(=O)O)c3C)o2)C1=O	-181	35	x	55*	48	-6	49	48	52*	13	12
Cc1ccccc1/C=C\c1nc2ccccc2c(=O)[nH]1	-74	85*	32	76*	69*	35	15	24	62*	25	-4
O=C(N/N=C/c1ccc2nccnc2c1)c1ccncc1	-14	6	-2	7	-6	24	x	x	x	x	x
